FLuc counter – qHTS profiling assay for firefly luciferase inhibitor/activator using purifed enzyme and Km concentrations of substrates (counterscreen for miR-21 project); Luciferin 4-monooxygenase (Photinus pyralis), P08659; purified FLuc, Km substrates, luminescence inhibition; Potency, µM (series often up to 57.5 µM), inactives show at the top dose activity change, negative = inhibition, actives largely listed as inhibitors; actives 6.9% (n = 360,000); AID 588342, 2011;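 also: plate controls were vehicle for no effect and reference inhibitor for full effect; nearly all actives have a fitted effect of over 55% in size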
Target sequence (P08659 whole entry, looked up): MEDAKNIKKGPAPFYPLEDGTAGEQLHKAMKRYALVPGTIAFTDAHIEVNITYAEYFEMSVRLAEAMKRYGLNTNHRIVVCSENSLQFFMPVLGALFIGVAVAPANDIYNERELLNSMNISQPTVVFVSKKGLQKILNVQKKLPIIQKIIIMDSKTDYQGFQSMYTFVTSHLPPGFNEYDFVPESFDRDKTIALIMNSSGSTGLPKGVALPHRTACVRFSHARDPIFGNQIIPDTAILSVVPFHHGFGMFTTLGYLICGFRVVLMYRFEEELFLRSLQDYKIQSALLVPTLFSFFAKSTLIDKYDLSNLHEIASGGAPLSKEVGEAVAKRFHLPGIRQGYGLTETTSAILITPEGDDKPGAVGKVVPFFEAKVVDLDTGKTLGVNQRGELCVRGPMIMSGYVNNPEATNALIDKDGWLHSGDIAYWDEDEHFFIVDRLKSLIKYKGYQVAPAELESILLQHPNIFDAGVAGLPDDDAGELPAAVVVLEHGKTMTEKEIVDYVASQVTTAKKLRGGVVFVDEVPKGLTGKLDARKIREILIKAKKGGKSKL
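Purified P. pyralis luciferase (10nM final) with 10uM D-luciferin and 10uM ATP (Km levels) in 50mM Tris acetate pH 7.5, 10mM Mg acetate, 0.01% Tween-20, 0.05% BSA; qHTS 6-point titration, ~60 µM downward; luminescence read.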
SMN2 splice enh – qHTS Assay for Enhancers of SMN2 Splice Variant Expression; AID 1458, 2008; actives 2.8% (n = 210,000); Potency, µM (highest dose often 46.1 µM), inactives show at the top dose activity change, positive = activation, hits mostly activators; HEK293 SMN2-luciferase splicing reporter, luminescence, 30-36 h; also: % of control where 0% means no effect; nearly all actives have a fitted effect of over 55% in size
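HEK293 cells carry an SMN2 minigene-luciferase reporter in which exon 7 inclusion puts luciferase in frame. Cells were seeded at 2000 cells/well, attached for 10-12 hours, then exposed to compounds for 30-36 hours at 37C before ONE-Glo luminescence.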
Rab9 prom act – qHTS Assay for Rab9 Promoter Activators. Huh7 Rab9 promoter-luciferase reporter, luminescence, 24 h. Potency, µM (highest dose often 9.22 µM), without a hit: top-dose activation, negative = inhibition, most hits filed as activators. actives 2.8% (n = 320,000); also: % of control where 0% means no effect; nearly all actives have a fitted effect of over 60% in size
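Luciferase signal after 10 min detection reagent at ambient indicates Rab9 promoter upregulation; stably transfected Huh7 cells were treated 24 h with compound in DMSO at 37 °C, 5% CO2.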
ELG1 repair inh – qHTS screen for small molecules that inhibit ELG1-dependent DNA repair in human embryonic kidney (HEK293T) cells expressing luciferase-tagged ELG1; HEK293T ELG1-luciferase reporter, luminescence, 16 h; DNA damage induced by 5-fluorouridine; Potency, µM (series often up to 46.1 µM), without a hit: at the top dose activity change, negative = inhibition, most hits filed as inhibitors; actives 2.3% (n = 330,000); AID 504467, 2011; also: % is scaled to controls: 0 for no effect and ±100 for the full control effect; nearly all actives have a fitted effect of over 55% in size
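DMSO vehicle served as the neutral condition. Each well held 2,000 cells given 5-fluorouridine plus compound; after 16 hr at 37 °C/5% CO2, ONE-Glo was added and luciferase measured 30 min later.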
ELG1 genotox – qHTS screen for small molecules that induce genotoxicity in human embryonic kidney (HEK293T) cells expressing luciferase-tagged ELG1; HEK293T ELG1-luciferase reporter, luminescence, 16 h; Potency, µM (titrated, usually from 46 µM), for the others: at the highest dose activity change, positive = activation, hits mostly activators; actives 1.3% (n = 330,000); AID 504466, 2011; also: % of control where 0% means no effect; nearly all actives have a fitted effect of over 60% in size
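Screening used a luciferase reporter fused to human ELG1 in HEK293T cells. Luminescence was read on a CCD plate imager after 16 hr exposure and 30 min ONE-Glo incubation.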
NPC1 promoter act – qHTS Assay for NPC1 Promoter Activators; Huh7 NPC1 promoter luciferase reporter, 24 h; Potency, µM (titrated, usually from 9.22 µM), for inactives: top-dose activation, actives largely listed as activators; actives 2.4% (n = 320,000); also: % of control where 0% means no effect; nearly all actives have a fitted effect of over 60% in size
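In 1536-well qHTS, Huh7 cells harboring an NPC1 promoter–luciferase construct received compound for 24 h; activation was quantified by luminescence following luciferase reagent addition.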
ELG1 FLuc counter – qHTS screen for small molecules that inhibit ELG1-dependent DNA repair: Hit Confirmation in Cell-Based Luciferin Assay; AID 624247, 2012; shares compounds with ELG1 repair inh; actives 3% (n = 350); cell-free firefly luciferase luminescence counter-screen, ViewLux; Potency, µM (doses to about 46.1 µM), for inactives: at the highest dose activity change, negative = inhibition, hits mostly inhibitors; also: % is scaled to controls: 0 for no effect and ±100 for the full control effect
ELG1-Luc inh – HTS assay for small molecules that inhibit ELG1-dependent DNA repair in human embryonic kidney (HEK293T) cells expressing luciferase-tagged ELG1: Hit Confirmation. HEK293T ELG1-luciferase levels, luminescence; cells co-treated with 5-fluorouridine. AID 624248, 2012. Potency, µM (top dose mostly 46.1 µM), for the others: at the top dose activity change, negative = inhibition, actives largely listed as inhibitors. shares compounds with ELG1 repair inh. actives 68% (n = 670); also: % is scaled to controls: 0 for no effect and ±100 for the full control effect; nearly all actives have a fitted effect of over 55% in size
ELG1 MMS Luc – MMS-stimulated human ELG1 repair inhibition, confirmed; actives 53% (n = 670); Potency, µM (doses to about 46.1 µM), for inactives: at the top dose activity change, negative = inhibition, usual class: inhibitors; HEK293T luciferase-tagged ELG1 level, MMS stimulated; shares compounds with ELG1 repair inh; also: % is scaled to controls: 0 for no effect and ±100 for the full control effect; nearly all actives have a fitted effect of over 60% in size
ELG1 5FU viab – qHTS screen for small molecules that inhibit ELG1-dependent DNA repair: Hit Confirmation with 5FU Viability; shares compounds with ELG1 repair inh; cell viability with 5-FU, ELG1-dependent repair; Potency, µM (titrated, usually from 46.1 µM), for the others: top-dose activity change, negative = viability loss, actives largely listed as cytotoxic; 670 tested, under 10 active;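 also: ELG1-luc HEK293T cells cotreated with 5-fluorouridine at 10 µM final; viability measured 16 h after compound addition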
ELG1 MMS viab – qHTS screen for small molecules that inhibit ELG1-dependent DNA repair: Hit Confirmation with MMS Viability. actives 33% (n = 670). AID 624251, 2012. Cell viability with MMS, ELG1-dependent DNA repair. Potency, µM (top dose mostly 46.1 µM), without a hit: at the top dose activity change, negative = viability loss, most hits filed as cytotoxic. shares compounds with ELG1 repair inh;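 also: ELG1-luc HEK293T cells co-treated with 10 µM MMS; viability read 16 h after compound addition; % is scaled to controls: 0 for no effect and ±100 for the full control effect; nearly all actives have a fitted effect of over 60% in size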
Cell viab unstim – qHTS screen for small molecules that inhibit ELG1-dependent DNA repair: Hit Confirmation with Unstimulated Viability Assay. shares compounds with ELG1 repair inh. AID 624252, 2012. actives 8% (n = 900). Potency, µM (doses to about 45.9 µM), for inactives: at the highest dose activity change, negative = loss of viability, hits mostly cytotoxic. cell viability counter-screen, unstimulated, luminescence;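 also: compound exposure lasted 16 hours before reading; % is scaled to controls: 0 for no effect and ±100 for the full control effect; nearly all actives have a fitted effect of over 55% in size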
FLuc biochem – qHTS screen for small molecules that inhibit ELG1-dependent DNA repair: Hit Confirmation in Biochemical Luciferin Assay. actives 10% (n = 350). purified firefly luciferase, luminescence counter-screen. AID 624253, 2012. Potency, µM (titrated, usually from 57.5 µM), without a hit: at the top dose activity, negative = inhibition, most hits filed as inhibitors. shares compounds with ELG1 repair inh; also: % is scaled to controls: 0 for no effect and ±100 for the full control effect
* marks the source's active call; other numbers are inactive results; u = inconclusive; x = no result given; ! = a repeat was not active; [ ] = another dose, or the depositor's remark. Hits are enriched below; roughly 9.4% of the tested compounds scored in any of these assays. Calls follow the shape of the dose curve; as a rule, active = well fitted curve in the direction sought with a large enough effect; inconclusive = small, poorly fitted or top-dose-only effect, or another doubt; inactive = no such curve, though single readings can be large; an effect the other way counts as inactive or inconclusive. Potency is read from the fitted curve at half-maximal effect.

SMILES | FLuc counter | SMN2 splice enh | Rab9 prom act | ELG1 repair inh | ELG1 genotox | NPC1 promoter act | ELG1-Luc inh | ELG1 MMS Luc | ELG1 5FU viab | ELG1 MMS viab | Cell viab unstim | others
Cc1ccc(CNc2ncnc3onc(-c4ccc(F)cc4)c23)cc1 | -10% | x | x | x | x | x | x | x | x | x | x
O=C(CSc1ccccc1C(=O)N1CCN(c2ccccc2)CC1)N1CCCC1 | -19% | x | -2% | 15% | 0% | -3% | x | x | x | x | x
Cc1c(Cc2ccccc2)c(=O)oc2cc(OCC(=O)N3CCC(C(N)=O)CC3)ccc12 | -14% | x | -6% | 0.82µM* | 0% | -6% | u | 28µM* | u | 25µM* | -14% | ELG1 FLuc counter=0%;FLuc biochem=u
COc1ccc(OCC(=O)Nc2ccc(-c3nc4cc(C)c(C)cc4o3)cc2)cc1 | x | 0.56µM* | x | x | x | x | x | x | x | x | u | ELG1 FLuc counter=57%;FLuc biochem=15µM*!
Cc1ccc(N2CCn3c2nc2c3c(=O)n(CCCc3ccccc3)c(=O)n2C)cc1C | 5% | x | x | x | x | x | x | x | x | x | x
O=C(Nc1nonc1NC(=O)c1cccs1)c1cccs1 | u | -90% | -23% | 4.1µM* | -7% | -25% | u | 4.4µM* | -5% | 5µM* | u
Cc1sc(-n2c(C)cc(/C=N/n3cnnc3)c2C)c(C#N)c1C | u | x | -5% | u | 2% | -6% | x | x | x | x | x
Cn1cccc1C(=O)Nc1ccc(N2CCOCC2)cc1 | x | x | x | u | u | x | x | x | x | x | -13%
CCCCOC(=O)c1ccc(NC(=O)/C(C#N)=C/c2ccc(-c3ccccc3)o2)cc1 | -3% | -1% | x | x | x | x | x | x | x | x | x
CC(=O)n1cc([C@@H]2C=C(C(=O)N3CCN(Cc4ccc5c(c4)OCO5)CC3)O[C@H](OCCCCO)C2)c2ccccc21 | 0% | x | 1% | 18µM* | -10% | 2% | u | 8% | -6% | -16% | u | ELG1 FLuc counter=-9%;FLuc biochem=-16%
OCCCNc1ncnc2scc(-c3ccc(Cl)cc3)c12 | 2% | x | -5% | 4.6µM* | -13% | -1% | 5.6µM* | 16µM* | -1% | 5% | u
COc1ccc(OC[C@@H](O)CNC(=O)c2cccc3c2C(=O)c2ccc(-c4ccc(F)cc4OCc4ccccc4)cc2S3(=O)=O)cc1 | x | x | x | 2.3µM* | 1% | x | 3.1µM* | 5% | u | u | 0%
COCCNC(=O)c1cn(C)c2ccc(S(=O)(=O)N3CCCCC3)cc2c1=O | 1% | x | -4% | 2.9µM* | -14% | -6% | u | u | -2% | -15% | u
Fc1ccc(C(NCCc2ccc(Cl)cc2)c2nnc(-c3ccccc3Cl)o2)cc1 (centres undefined) | -3% | -10% | x | x | x | x | x | x | x | x | x
Cc1ccc(S(=O)(=O)c2nnn3c2nc(N2CCN(c4ccc(F)cc4)CC2)c2cc(Cl)ccc23)cc1C | 0% | 12% | x | x | x | x | x | x | x | x | x
COc1ccc(-c2cc(C(F)F)n3ncc(C(=O)Nc4ccc(C(=O)N5CCOCC5)cc4)c3n2)cc1 | 2% | -2% | -13% | 2.6µM* | -11% | -11% | 2.8µM* | -28% | u | 6% | u
O=C(CNC(=O)c1cccc(F)c1)N/N=C/c1ccc([N+](=O)[O-])s1 | -13% | -25% | -23% | 2.9µM* | -17% | -16% | u | 10µM* | -3% | 14µM* | -4%
CCCc1cnc2c(c1SCC(=O)N1CCC(C)CC1)c(=O)n(C)c(=O)n2C | 5% | x | x | x | x | x | x | x | x | x | x
COc1ccc(-c2noc(CCC(=O)NCc3ccc(OC)cc3OC)n2)cc1 | -13% | -3% | x | x | x | x | x | x | x | x | x
Cc1conc1NC(c1cccs1)c1ccc2cccnc2c1O (centres undefined) | -14% | -78% | -3% | 1% | 1% | -7% | x | x | x | x | x
O=C(Nc1nc(-c2ccccn2)cs1)c1ccc(S(=O)(=O)N2CCCCC2)cc1 | -14% | x | -15% | 0.65µM* | -12% | -43% | 36µM* | 26µM* | 11%[92.2 µM] | 36µM* | u | ELG1 FLuc counter=u;FLuc biochem=-11%[115 µM]
COc1ccc(NC(=O)Cn2cnc3ccc(S(=O)(=O)N4CCC(C)CC4)cc3c2=O)cc1Cl | 4% | 18% | x | x | x | x | x | x | x | x | x
Cc1cc(=O)oc2cc(OCC(=O)N3CCN(C(=O)C4COc5ccccc5O4)CC3)ccc12 (centres undefined) | -5% | x | 0% | 1.2µM* | -4% | 4% | 2.2µM* | u | u | u | -8%
N#Cc1ccc(CS(=O)(=O)c2nnnn2C2CCCCC2)cc1 | x | 5% | x | x | x | x | x | x | x | x | x
